PLCb3 inh: blocks human PLC-beta3 enzyme activity; hit rate 0.18% among 370,000; inhibition, % at 12.2 µM; AID 720704; Purified PLC-beta3, fluorogenic substrate, fluorescence; Q01970; in the data active means inhibition above about 11%;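 further: 0% = median of compound wells on plate and 100% = full blocker control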
bovine MsrA act: activators of bovine methionine sulfoxide reductase A. purified bovine MsrA, absorbance read-out. activation, % at 10.6 µM. hit rate 0.3% among 360,000; in the data active means activation above about 7.5%;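 further: 0% = vehicle and 100% = reference activator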
PLC-gamma1 inh: blocks human PLC-gamma1 enzyme activity; P19174; purified PLC-gamma1, fluorogenic substrate, fluorescence; inhibition, % at 12.2 µM; hit rate 0.84% among 370,000; in the data active means inhibition above about 9.5%
MsrA inh: inhibits bovine methionine sulfoxide reductase A; inhibition, % at 15.5 µM; purified bovine MsrA, absorbance read-out; hit rate 0.75% among 360,000; AID 651718; in the data active means inhibition above about 4.5%;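 further: 0% = vehicle wells with enzyme and 100% = reference inhibitor wells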
An asterisk follows results filed as active; i = inactive; x = not tested or not shown; ! = not active in a repeat. Most compounds without a hit are left out; they make up all but 1.9% or so of the library.

SMILES | PLCb3 inh | bovine MsrA act | PLC-gamma1 inh | MsrA inh
O=C(Nc1nnc(Cc2ccccc2)s1)Nc1ccccc1F | 0.3 | -2.6 | 12.0* | 1.6
COc1cc(C(=O)N/N=C/c2ccc(OC(=O)c3cccc(C)c3)cc2)ccc1O | 3.1 | -2.2 | 16.0* | 2.3
O=C(CN1C(=O)/C(=C\c2ccco2)SC1=S)Nc1ccc(O)cc1C(=O)O | -26.0 | -5.7 | 32.9* | 1.6
Cc1ccccc1CNC(=O)C1CCC(CNS(=O)(=O)c2cccc3cccnc23)CC1 (stereo unspecified) | 3.5 | x | 2.3 | x
O=[N+]([O-])c1ccc(Sc2ccccn2)nc1 | -3.8 | -3.7 | 0.2 | 3.7
O=C(Nc1ccc(O)cc1)/C(=C\C=C\c1ccccc1)NC(=O)c1ccccc1 | -3.3 | -7.0 | -3.2 | 1.4
COc1ccc(-c2cc(C#N)nc(Cl)n2)cc1 | -170.6 | 1.0 | -127.1 | 5.1*
Cn1cccc1-c1nc2ccc(NC(=O)c3ccco3)cc2[nH]1 | -30.8 | -1.4 | -16.0 | 7.3*
COc1ccc(C(=O)C(=NNc2ccccc2)c2ccc(OC)cc2)cc1 | 0.6 | -6.4 | -1.6 | 1.8
O=C(Nc1nnc(SCc2ccccc2)s1)c1cccs1 | -51.6 | -3.0 | -42.4 | -0.6
CC(=O)Nc1nc2ccccc2n1CCN(C)C | 12.6* | -11.8 | 2.7 | 1.5
CCOC(=O)N1CCN(C(=O)C[C@@H]2C(=O)N(Cc3ccc(OC)cc3)C3=CCN(C(=O)OC(C)(C)C)C[C@]32C(=O)OCC)CC1 | 3.5 | x | 0.5 | x
O=C(c1nc(-c2ccccc2)n(-c2ccccc2)n1)N1CCN(S(=O)(=O)c2ccccc2)CC1 | 3.2 | -9.9 | 10.6* | -1.6
O=C(Nc1ccc(F)cc1)OCc1cn(Cc2ccc(F)cc2)nn1 | -2.8 | x | -0.3 | x
COC(=O)[C@]12C[C@H](CC(=O)NCCCN3CCCC3=O)C(=O)N(Cc3ccccc3)C1=C[C@H](C(C)C)O[C@@H]2C1CC1 | 1.7 | x | -0.5 | -0.6
COc1ccc(-c2csc(/C(C#N)=C/Nc3ccc4c(c3)OCCO4)n2)cc1 | 3.1 | -4.6 | -1.0 | -1.2
O=C(NCCc1ccccc1)c1cc2sccc2n1Cc1ccccc1 | 4.3 | -3.5 | 10.1* | 1.0
O=C(N/N=C/c1cc(Br)c(Br)s1)c1ccncc1 | -3.6 | -4.9 | 1.0 | 2.3
O=C(COc1ccccc1Br)N1CCN(C(=O)c2cccs2)CC1 | -3.8 | -8.0 | 13.6* | 0.7
COc1cc(/C=N/Nc2nncn2/N=C/c2ccc(O)c(OC)c2)ccc1O | 4.4 | 5.3 | 8.8 | 4.6*
COc1cc(/C=N/NC2=NCCCCC2)ccc1O | -15.6 | -2.4 | -3.2 | 1.6
CCCCOCCCNC(=O)C[C@H]1C[C@@]2(C(=O)OC)C(=C[C@H](COCc3ccccc3)O[C@@H]2C)N(CCC2=CCCCC2)C1=O | 1.9 | x | 1.9 | -0.6
COC(=O)[C@]12C[C@H](CC(=O)NCCC(C)C)C(=O)N(CCC3=CCCCC3)C1=C[C@H](COCc1ccccc1)O[C@@H]2C | -0.6 | x | -1.9 | 0.9
COc1ccc(C(=O)c2ccc(N3CCOCC3)c([N+](=O)[O-])c2)cc1 | 4.8 | -3.7 | 8.1 | 4.6*
CCOC(=O)C1C(=O)CC(=O)C(C(=O)OCC)C1c1ccc(O)cc1 (stereo unspecified) | -8.4 | -8.8 | -10.3 | 0.3
SMILES | PLCb3 inh | bovine MsrA act | PLC-gamma1 inh | MsrA inh
Cc1c(C(=O)O)cccc1-n1c(C)cc(/C=N/NC(=O)c2cc3ccccc3o2)c1C | -179.8 | -6.4 | -158.8 | 4.6*
Cc1cc2cc(C(c3nnnn3CC3CCCO3)N3CCCc4ccccc43)c(=O)[nH]c2cc1C (stereo unspecified) | -208.8 | -1.6 | -153.8 | 4.6*
O=C(O)c1ccccc1-c1nc(-c2ccccc2)c(-c2ccccc2)[nH]1 | -39.9 | -0.1 | -41.1 | -0.1
CC(C)NC(=O)CSc1ccccc1C(=O)N1CCN(S(=O)(=O)Cc2ccccc2)CC1 | -1.6 | -5.6 | 10.6* | 0.5
O=C1NC(=Nc2ccccc2)c2ccc([N+](=O)[O-])cc21 | 4.6 | 5.9 | 1.2 | -1.2
CCc1cc2c(=O)c(Oc3ccccc3F)c(C)oc2c(CN(C)C)c1O | i | -2.4 | i | 6.7*
O=C(Cn1cc[n+](Cc2ccccc2)c1)c1ccc([N+](=O)[O-])cc1 | 5.0 | -4.5 | 10.6* | 0.6
COc1cccc(/C(O)=C2/C(=O)C(=O)N(c3cc(C)on3)C2c2cccs2)c1 (stereo unspecified) | -5.3 | -3.2 | -2.9 | 5.0*
COc1ccccc1C(=O)N1CCN(C(=O)[C@H]2O[C@@H](n3ccc(N)nc3=O)[C@H](O)[C@@H]2O)CC1 | 2.9 | -3.9 | -0.2 | -0.6
C=CC[C@@H](CC(=O)N(CCO)Cc1ccccc1)C(=O)NC[C@@H](OC(=O)[C@@H](CC=C)Cc1ccc(F)cc1)c1ccccc1 | 2.9 | -0.8 | 10.2* | -0.7
C[C@@H]1CCCCO[C@@H](CN(C)C(=O)CCC(F)(F)F)[C@@H](C)CN([C@H](C)CO)C(=O)c2cc(NS(=O)(=O)c3cccs3)ccc2O1 | -0.3 | x | 5.0 | -0.4
COc1cccc(N2CCN(S(=O)(=O)c3cc4c(cc3Cl)NC(=O)CO4)CC2)c1 | 7.3 | -3.0 | 2.3 | 0.1
Cc1ccc(/C=N/NC(=O)c2ccc(OC3CCCC3)cc2)o1 | -10.1 | -5.0 | 1.3 | 4.6*
O=C(COC(=O)CNC(=O)c1ccc(Cl)c([N+](=O)[O-])c1)NCC1CCCO1 (stereo unspecified) | -3.8 | -1.3 | 1.2 | -0.2
COc1ccc(NC(=O)COc2ccc(/C=N/O)cc2OC)cc1 | -5.5 | 0.1 | -0.3 | -1.3
CN(CC(=O)Nc1ccc(Cl)cc1)C(=O)Cn1[nH]c(=O)c2ccccc2c1=O | -5.6 | -9.5 | 9.8* | 1.4
COc1ccc2c(CC(=O)Nc3ccccc3OC)coc2c1 | -1.7 | -2.8 | -0.1 | -0.9
COC(=O)c1cc2c(c3c4ccccc4n(S(=O)(=O)c4ccc(C)cc4)c13)C(=O)N(C)C2 | -8.6 | x | -8.2 | 0.3
CC(C)C[C@H]1COc2cc(Br)ccc2S(=O)(=O)N1Cc1ccc(Cl)cc1 | 2.8 | x | 0.6 | -0.6
O=C(COC(=O)c1ccc(Cl)c(S(=O)(=O)N2CCOCC2)c1)Nc1ccc2[nH]c(=O)[nH]c2c1 | -6.0 | -1.0 | -3.7 | -0.3
CCN(CC)c1nc(C#N)cc(-c2ccc(OC)cc2)n1 | -41.8 | 6.4 | -36.8 | 8.0*
CCOC(=O)Cc1c(C)[nH]c(=S)[nH]c1=O | 1.9 | 0.9 | -0.1 | 0.1
S=c1[nH]cc(-c2ccccc2)n1-c1ccccc1 | 6.2 | -2.1 | 13.0* | 1.3
CCOC(=O)c1sc(=S)[nH]c1C | -5.7 | 8.4* | 1.4 | 3.6
Cc1ccccc1C(=O)Nc1ccc(C(=O)N/N=C/c2ccc(F)cc2)cc1 | -6.7 | -2.4 | -3.4 | 0.7
SMILES | PLCb3 inh | bovine MsrA act | PLC-gamma1 inh | MsrA inh
O=C(Cc1ccc([N+](=O)[O-])cc1)N/N=C/c1cccnc1 | -4.8 | -4.5 | 1.1 | 1.4
Cn1cccc1Cc1nnc(SCC(=O)NCC2CCCO2)n1C (stereo unspecified) | -3.2 | -2.1 | -1.5 | -0.2
COc1cc(C2C3=C(CCCC3=O)Nc3[nH]n(-c4ccccc4)c(=O)c32)ccc1OC(C)=O (stereo unspecified) | -4.9 | -3.5 | -3.9 | 4.6*
CC(C)(C)c1ccc(S(=O)(=O)N(CCCN2CCOCC2)Cc2cccs2)cc1 | 4.5 | -9.8 | 10.4*! | -0.7
COC(=O)c1ccc2cn[nH]c2c1 | -3.2 | -0.8 | -3.9 | -0.8
CCOC(=O)C1(CCc2ccccc2)CCN(Cc2ccc(C(=O)OC)cc2)CC1 | -44.6 | -1.8 | -35.9 | 1.4
CC(C)c1cc(N=NC(N)=O)cc(C(C)C)c1O | 9.4 | -5.6 | 2.0 | 4.6*
N#Cc1ccc(S(=O)(=O)N2CCCc3nc(-c4ccc(Br)cc4)ccc32)cc1 | 0.7 | x | 0.8 | -0.2
OCCN1c2ccccc2CCc2ccccc21 | -4.3 | -9.9 | -0.5 | -1.6

Source: PubChem (The Scripps Research Institute Molecular Screening Center)
